The panel holds about 83,000 compounds, 20% with a hit somewhere; the sample as a whole holds those more often.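 Step 1: grow cells in 96-well plates. Step 2: add test compound at a single concentration. Step 3: incubate 48 h. Step 4: record percent growth.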 A number with no mark means an inactive call. Activity calls are given as the source filed them. Rule for the calls: active = growth percent below 10; inactive = the rest.
Key:
Test in all cases: NCI-60 one-dose screen, 48 h (100 = growth as untreated, 0 = no growth, -100 = all killed)
Settings in all cases: 10 µM unless noted
SK-MEL-2 melanoma = tested on: SK-MEL-2 melanoma
SN12C renal = tested on: SN12C renal
UO-31 renal = tested on: UO-31 renal
TK-10 renal = tested on: TK-10 renal
ACHN renal = tested on: ACHN renal
CAKI-1 renal = tested on: CAKI-1 renal
A498 renal = tested on: A498 renal
CCRF-CEM leukemia = tested on: CCRF-CEM leukemia
MOLT-4 leukemia = tested on: MOLT-4 leukemia

SMILES	growth (SK-MEL-2 melanoma)	growth (SN12C renal)	growth (UO-31 renal)	growth (TK-10 renal)	growth (ACHN renal)	growth (CAKI-1 renal)	growth (A498 renal)	growth (CCRF-CEM leukemia) [%]	growth (MOLT-4 leukemia)
Cc1cc(Br)c(C)cc1Br	100%	108%	91.3%	105%	102%	95.2%	77.7%	94.4	87.3%
NC(=O)c1cc(Br)cc(Br)c1NS(=O)(=O)c1ccccc1	110%	95.9%	75%	130%	100%	89.8%	96.1%	91.8	123%
COC(=O)[C@H](Cc1cn(C)cn1)NC(=O)[C@@H](NC(=O)Nc1cc(C(F)(F)F)cc(C(F)(F)F)c1)C(C)C	-88.7% [100 µM] (active)	-85.8% [100 µM] (active)	-94.9% [100 µM] (active)	-98.7% [100 µM] (active)	-98.4% [100 µM] (active)	-91.3% [100 µM] (active)	-89.4% [100 µM] (active)	–	-56.2% [100 µM] (active)
